Laboratory results reported in PubChem BioAssay (NCI).
Compounds without any hit were thinned out: in the full panel of roughly 83,000, 20% have a hit.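 In brief: 96-well plates, 48 h treatment, single concentration, percent growth endpoint.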 Activity calls are given as the source filed them. Rule for the calls: active = growth percent below 10; inactive = the rest.

Tested on: SNB-75 CNS
Assay: NCI-60 one-dose screen, 48 h (100 = growth as untreated, 0 = no growth, -100 = all killed)
Conditions: 10 µM unless noted

Structure (SMILES)	growth
CC(=O)N1N=C(c2ccc(Cl)cc2)CC1c1c(C)nn(-c2ccccc2)c1N(C)Cc1ccccc1 (centres undefined)	80.3% (inactive)
CC1(C)CC2(C)CC(=O)C1C(C(=O)O)C2C(=O)O (centres undefined)	96.4% (inactive)
COc1ccc(-c2cnc(SCC(=O)Nc3ccc(-c4nc5ccccc5s4)cc3)n2-c2ccc(OC)cc2)cc1	93.5% (inactive)
COc1ccc2c(c1)[n+](=O)c(C(=O)/C=C/c1cc(OC)c(OC)c(OC)c1)c(C)n2[O-]	62.2% (inactive)
Nc1c(C(=O)Nc2cccc(Cl)c2)sc2nc3c(cc12)C(O)CCC3 (centres undefined)	28.8% (inactive)
COc1cccc(-c2nc(-c3ccc(N)cc3)co2)c1	116% (inactive)
O=C(Nc1ccccc1S)c1ccccc1	81.7% (inactive)
Nc1nc(SCc2cccnc2)c2ncn(C3OC(CO)C(O)C3O)c2n1 (centres undefined)	101% (inactive)
O=C1c2cc3c(cc2-c2c1c1ccc(Cl)cc1c(=O)n2CCCNCCO)OCO3	-88.8% (active)
N#Cc1c(NC(=O)c2ccco2)[n+]([O-])c2cc(Cl)c(Cl)cc2[n+]1[O-]	103% (inactive)
Cc1[nH]ccc2cc3nc4ccccc4c3cc12	40% (inactive)
C=C1CC[C@@H]2[C@](C)(COC(C)=O)[C@H](OC(C)=O)CC[C@@]2(C)[C@@H]1CC(NCc1ccccc1)C1=CCOC1=O (some centres undefined)	76.9% (inactive)
COC(=O)c1cc2oc(/C=N\NC(=O)c3cc4oc(C)c(C)c4[nH]3)cc2[nH]1	112% (inactive)
O=C(CSc1nnc(-c2cc(-c3ccccc3)nc3ccccc23)o1)c1ccc(Br)cc1	97.4% (inactive)
